# Data reported in PMC11574364.
# Molecular target: SLTM (Homo sapiens, UniProt Q9NWH9)
# Assay: protein domain microarray probed with biotinylated miRNA; Domain array: 20 mM Tris-HCl pH 7.4, 200 mM KCl, 0.2 mM EDTA, 0.05% NP40, 2 ug/ul heparin, overnight 4 C. ORF array: PBS pH 7.0 with RNase inhibitor, 100 ng RNA; high values mean tight binding
# Conditions: ssRNA
# Sequence of SLTM (Q9NWH9 360-485): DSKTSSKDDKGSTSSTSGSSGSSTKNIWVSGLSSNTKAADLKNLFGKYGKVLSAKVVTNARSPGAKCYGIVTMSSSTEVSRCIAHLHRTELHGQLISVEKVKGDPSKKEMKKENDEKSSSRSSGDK
row,Sequence,binding signal
1,UGAGGUAGUAGGUUGUAUGGUU,141.8 ± 1.03 fluorescence intensity
2,AGAGGUAGUAGGUUGCAUAGUU,123 fluorescence intensity
3,UAGCUUAUCAGACUGAUGUUGA,33.6 ± 0.863 fluorescence intensity
4,UGAGGUAGUAGGUUGUGUGGUU,305 ± 14.8 fluorescence intensity
5,UGAGGUAGUAGGUUGUAUAGUU,57.9 ± 0.728 fluorescence intensity
6,CAGUGCAAUGAUGAAAGGGCAU,123 ± 2.81 fluorescence intensity
